G9a block – blocks human histone lysine methyltransferase G9a. Potency, µM (series often up to 102 µM), actives largely listed as inhibitors. AID 504332. Q96KQ7. 350,000 tested, 8.8% active. G9a H3K9 monomethylation, AlphaScreen, 2 h; further: nearly all actives have a fitted effect of over 75% in size
Target sequence (Q96KQ7 913-1193 limits assumed): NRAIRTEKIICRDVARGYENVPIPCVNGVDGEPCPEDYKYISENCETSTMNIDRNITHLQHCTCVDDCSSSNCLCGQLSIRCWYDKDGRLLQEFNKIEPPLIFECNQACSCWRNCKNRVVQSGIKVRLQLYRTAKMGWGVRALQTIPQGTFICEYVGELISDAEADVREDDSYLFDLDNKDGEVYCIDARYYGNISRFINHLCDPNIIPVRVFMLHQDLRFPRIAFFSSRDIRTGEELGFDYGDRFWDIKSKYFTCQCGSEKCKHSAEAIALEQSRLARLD
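Using a bead-based AlphaScreen, monomethylated H3K9 product from 2 h room-temperature reactions (G9a 20 nM, peptide 500 nM, SAM 20 uM) was detected with 0.5 ug/mL rabbit anti-H3K9me1 antibody.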
Tau fibril ThT – blocks human tau fibril formation measured by thioflavin T | P10636 | recombinant tau K18 P301L, heparin-induced fibrillization, ThT fluorescence | Potency, µM (series often up to 57.4 µM), most hits filed as inhibitors | 270,000 tested, 2.1% active | AID 1460; further: nearly all actives have a fitted effect of over 55% in size
Target sequence (P10636 561-689 P618L limits assumed): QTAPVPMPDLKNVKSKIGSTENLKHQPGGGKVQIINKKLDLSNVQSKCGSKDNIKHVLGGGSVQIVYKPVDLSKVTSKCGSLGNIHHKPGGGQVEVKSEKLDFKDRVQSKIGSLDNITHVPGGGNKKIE
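Heparin-induced fibrillization of the P301L-mutant K18 repeat-domain fragment of human tau was followed by ThT binding in quantitative high-throughput format.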
Sfp PPTase inh – blocks B. subtilis Sfp PPTase activity. Q9F4F7. Biochemical Sfp PPTase activity, qHTS. 310,000 tested, 3.5% active. AID 1490. Potency, µM, hits mostly inhibitors;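 further: the enzyme is Sfp with the accession as filed and its product quenches rhodamine fluorescence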
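Step 1, compound plus 15 nM Sfp-PPTase, 15 min, room temperature. Step 2, add rhodamine-CoA (5 uM) and BHQ-2-YbbR (12.5 uM). Step 3, read 525/598 nm fluorescence at 0 and 30 min.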
Tau fluor counter – counter-screen for tau fibril formation inhibitors. Potency, µM (series often up to 57.7 µM). 280,000 tested, 0.93% active. tau K18 P301L Alexa594 fluorescence, heparin fibrillization. AID 1463; further: nearly all actives have a fitted effect of over 55% in size
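Human tau K18 P301L (15 uM unlabeled, 0.24 uM Alexa 594-labeled) in 100 mM sodium acetate pH 7 with 20 uM heparin, 6 hr at 37 C. ThT 30 uM added, 1 hr ambient; Alexa 594 FP and total fluorescence read at 555/632 nm.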
Coupling enz – counter-screen for Giardia aldolase inhibitors: coupling enzyme system; coupling enzyme system counterscreen, AmpLite Red fluorescence; activity change, negative = inhibition, % at 58.2 µM, hits read low; 290,000 tested, 0.67% active; in the data active means activity change below about -30%
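Activity here indicates interference with the coupling reaction, not aldolase inhibition. Compounds at 57.5 uM final met coupling enzymes for 10 min at RT; substrate and AmpLite Red detection followed, with a 525/598 nm fluorescence read after 20 min.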
Tau fibril FP – inhibitors of human tau fibril formation | P10636 | AID 1468 | K18 P301L tau heparin fibrillization, Alexa594 FP, 6 h | Potency, µM (series often up to 57.7 µM), usual class: inhibitors | 280,000 tested, 0.39% active; further: nearly all actives have a fitted effect of over 55% in size
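Quantitative HTS format: compounds meet 15 uM recombinant K18 P301L tau and Alexa 594-tau tracer in 100 mM sodium acetate pH 7; 20 uM heparin triggers fibrillization at 37 C over 6 hr; FP gives the signal.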
Each line names hits and unclear results; the compound was inactive in the other large screens; [ ] = dose if it differs, or a comment. Most compounds without a hit are left out; they make up all but 11% or so of the library. Unless noted, the call rests on the fitted dose curve; in most records, active means well fitted curve in the direction sought with a large enough effect; inconclusive means small, poorly fitted or top-dose-only effect, or another doubt; inactive means no such curve, though single readings can be large; an effect the other way counts as inactive or inconclusive.

CC(C)Oc1ccc(C(=O)NCCCNC(=O)c2cccnc2)cc1	none (no result: Tau fibril ThT, Tau fluor counter, Tau fibril FP)
Cc1ccc(-c2nnc(NC(=O)C3=COCCO3)o2)c(C)c1	none (no result: Tau fibril ThT, Sfp PPTase inh, Tau fluor counter, Coupling enz, Tau fibril FP)
COc1ccc(N=N/C(=C\O)C(=O)c2ccco2)cc1	G9a block inconclusive, Tau fibril ThT 8.9µM, Tau fluor counter inconclusive
O=C(O)C1CC(C2CCCCN2)CN2CCCCC12 (centres undefined)	none (no result: G9a block)
Clc1cc2c(c(Cn3cnc4ccccc43)c1)OCOC2	none
CCCc1nc2sc3c(N4CCC(C)CC4)ncnc3c2c2c1CCCC2	none (no result: Sfp PPTase inh, Coupling enz)
CC(=O)Nc1nc2cc3c(cc2s1)OCCO3	none (no result: G9a block, Tau fibril ThT, Tau fluor counter, Tau fibril FP)
O=C1[C@H]2[C@H]3[C@H](O)[C@H](O)C/C(=N/OC[C@@H](O)COCc4ccco4)[C@@H]3CC[C@@H]2C(=O)N1C[C@@H]1CCCO1	none (no result: G9a block)
Cc1cc(C)n2c(Nc3ccccc3C)c(-c3cccs3)nc2n1	none (no result: Sfp PPTase inh, Coupling enz)
CCOC(=O)C(C)Sc1nc2c(c(=O)[nH]c(=O)n2C)n1C/C=C(/C)Cl (centres undefined)	G9a block 7.1µM, Sfp PPTase inh 22µM
O=C(O)c1cc(-c2ccc(/C=N/N3C(=O)C4C5C=CC(CC5)C4C3=O)o2)ccc1Cl (centres undefined)	none
O=C(CC1C(=O)NCCN1Cc1cccc(F)c1F)NCCCC1CCCC1 (centres undefined)	G9a block 50µM (no result: Tau fibril ThT, Tau fluor counter, Coupling enz, Tau fibril FP)
O=C(NCCN1CCN(C(=O)c2ccc(Br)cc2)CC1)c1ccc(Br)cc1	none (no result: Tau fibril ThT, Tau fluor counter, Tau fibril FP)
C=CCNCCCCOc1cccc(Br)c1	Sfp PPTase inh 45µM (no result: G9a block)
Cn1nnnc1SCC(=O)N1CCN(C(=O)c2ccco2)CC1	none
Cc1ccc(C)c(N2CCN(C(=O)Cc3ccc(NC4=NC5CS(=O)(=O)CC5S4)cc3)CC2)c1 (centres undefined)	none (no result: G9a block, Tau fibril ThT, Tau fluor counter, Tau fibril FP)
CCOC(=O)c1ccccc1NC(=O)CSc1nnnn1C1CCCCC1	Tau fibril ThT 14µM, Tau fluor counter inconclusive, Tau fibril FP inconclusive
CN(C)c1ccc(C(c2nnnn2C(C)(C)C)N2CCc3ccccc3C2)cc1 (centres undefined)	G9a block 40µM, Tau fibril ThT inconclusive
CCn1cc(C(=O)NCCc2ccc(Cl)cc2)c(=O)c2cc(S(=O)(=O)N3CCC(C)CC3)ccc21	none (no result: Sfp PPTase inh, Coupling enz)
CN(C)c1ccc(C(C(=O)NCC2CCCO2)N(C(=O)c2snc(C(N)=O)c2N)c2ccccc2)cc1 (centres undefined)	none (no result: Tau fibril ThT, Tau fluor counter, Tau fibril FP)
COc1ccc(CNC(=O)c2ccc3c(=O)n(CCCN4CCCC4=O)c(=S)[nH]c3c2)cc1	Tau fibril FP inconclusive
COC(=O)c1ccccc1OCCOc1ccccc1C(=O)OC	none
Cc1ccc(OCc2cc(C(=O)N3CCc4[nH]cnc4C3c3ccccn3)no2)cc1C (centres undefined)	G9a block 70.8µM (no result: Tau fibril ThT, Tau fluor counter, Coupling enz, Tau fibril FP)
COc1cc2nc(N(C)C)nc(N)c2cc1OC	G9a block 44.7µM
N#Cc1c(NC(=O)c2ccccc2Cl)n(Cc2ccccc2)c2nc3ccccc3nc12	G9a block inconclusive, Tau fibril ThT 14.1µM, Coupling enz -38.6, Tau fibril FP inconclusive
Cc1cccc(N2CCN(C(=O)Cc3cn(C)c4ccccc34)CC2)c1C	G9a block 50.1µM
COc1ccc(-c2nnc3n2N=C(c2ccccc2OC)CS3)c(OC)c1	none (no result: G9a block, Tau fibril ThT, Tau fluor counter, Tau fibril FP)
CC(=O)c1ccc(NC(=S)N2C(C)CCCC2C)cc1 (centres undefined)	G9a block 50.1µM, Sfp PPTase inh 44.7µM
CCn1c(=O)n(CC)c2cc(N3CCCCC3)c(NC(=O)Nc3ccccc3C(F)(F)F)cc21	Tau fibril ThT inconclusive (no result: Sfp PPTase inh, Coupling enz)
